# Laboratory results: PubChem BioAssay (NCI)
# About 79,000 compounds went through this panel and 15% of them were active in at least one assay; those are over-represented in the sample as a whole. A number with no mark means an inactive call. Calls of active or inactive are those of the source. No stated cut-off is given here; in the data, active means growth inhibition above about 70%; inactive means the rest.
# Columns and labels:
# [1] = NCI Yeast Anticancer Drug Screen. Data for the wt1 strain (AID 149);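 further: 0% = growth of vehicle-treated wt1 cultures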; settings: S. cerevisiae wt1 strain (SPY 50644) growth inhibition, stronger effect = higher value
# Method in brief: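 The wt1 strain was treated with compounds, and growth was compared with vehicle-treated cultures to give inhibition.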
# [2] = NCI Yeast Anticancer Drug Screen. Data for the rad50EPP+ strain (AID 151);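 further: 0% = growth of vehicle-treated control cultures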; settings: S. cerevisiae rad50 mutant strain, stronger effect = higher value
# Method in brief: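 In this screen, rad50EPP+ yeast were exposed to compounds. Growth inhibition was scored against vehicle-treated controls.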
# [3] = NCI Yeast Anticancer Drug Screen. Data for the rad50 strain (AID 155);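 further: 0% = growth of vehicle-only cultures of the same strain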; settings: S. cerevisiae rad50 strain growth inhibition, stronger effect = higher value
# Method in brief: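 Cells are treated with compound, grown, and their growth is then scored against vehicle-only cultures of the same repair-deficient yeast strain.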
# [4] = NCI Yeast Anticancer Drug Screen. Data for the mec2-1 strain (AID 157); settings: S. cerevisiae mec2-1 strain, stronger effect = higher value
# Method in brief: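 Vehicle-treated cultures served as reference for growth inhibition of compound-exposed mec2-1 yeast.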
# [5] = NCI Yeast Anticancer Drug Screen. Data for the rad14 strain (AID 159);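 further: 0% = growth of vehicle-treated control cultures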; settings: S. cerevisiae rad14 strain growth inhibition, stronger effect = higher value
# Method in brief: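 Readout: yeast growth inhibition, referenced to vehicle-only cultures. Strain bears a defined alteration in DNA damage repair.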
# [6] = NCI Yeast Anticancer Drug Screen. Data for the sgs1 mgt1 strain (AID 161);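 further: 0% = growth of cultures given vehicle only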; settings: S. cerevisiae sgs1 mgt1 strain, stronger effect = higher value
# Method in brief: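 Mutant yeast exposed to compound; growth scored against vehicle-only wells.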
# [7] = NCI Yeast Anticancer Drug Screen. Data for the CLN2oe strain (AID 163);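 further: 0% = growth of vehicle-only control cultures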; settings: S. cerevisiae CLN2oe strain, stronger effect = higher value
# Method in brief: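 Inhibition relative to vehicle-treated yeast is reported. Cells: strain with genetic alteration in cell-cycle control, grown with compound.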
# [8] = NCI Yeast Anticancer Drug Screen. Data for the bub3 strain (AID 167); settings: S. cerevisiae bub3 mutant strain, stronger effect = higher value
# Method in brief: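 Part of a panel of yeast mutants defective in DNA damage repair or cell cycle regulation. Each strain is grown with compound, and inhibition is calculated relative to solvent-treated cultures.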
# [9] = NCI Yeast Anticancer Drug Screen. Data for the wt2 strain (AID 169);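 further: 0% = growth of vehicle-treated yeast cultures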; settings: S. cerevisiae wt2 strain growth inhibition, stronger effect = higher value
# Method in brief: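 Inhibition of yeast growth was determined after compound treatment, normalised to controls receiving only vehicle.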
# [10] = NCI Yeast Anticancer Drug Screen. Data for the mlh1 strain (AID 171);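 further: 0% = growth of vehicle-treated control cultures of the same strain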; settings: S. cerevisiae mlh1 strain growth inhibition, stronger effect = higher value
# Method in brief: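 Vehicle-normalised growth inhibition of a repair- or checkpoint-altered yeast strain following compound treatment.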
# [11] = NCI Yeast Anticancer Drug Screen. Data for the mlh1 rad18 strain (AID 175); settings: S. cerevisiae mlh1 rad18 strain growth inhibition, stronger effect = higher value
# Method in brief: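 Vehicle-treated cultures served as the reference for growth inhibition in a yeast strain carrying DNA damage repair alterations exposed to each compound.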
# [12] = NCI Yeast Anticancer Drug Screen. Data for the rad18 strain (AID 177); settings: S. cerevisiae rad18 mutant growth inhibition, stronger effect = higher value
# Method in brief: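 Test articles were incubated with altered yeast defective in DNA damage repair. Results are given as inhibition of growth versus vehicle.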
# [13] = at 5.0 µM (retest, dose inferred, filed as 0.5)
# [14] = at 50.0 µM (retest, dose inferred, filed as 5.0)
smiles,measurement,setting,value
Nc1ccc2ncc(Nc3ccc(Cl)c(Cl)c3)nc2c1,growth inhibition,[1]; at 1.2 µM,-19%
same,growth inhibition,[1]; at 3.7 µM,1%
same,growth inhibition,[1]; at 11.0 µM,49%
same,growth inhibition,[1]; at 33.0 µM,95% (active)
same,growth inhibition,[1]; at 100.0 µM,96% (active)
same,growth inhibition,[2]; at 1.2 µM,-11%
same,growth inhibition,[2]; at 3.7 µM,-6%
same,growth inhibition,[2]; at 11.0 µM,11%
same,growth inhibition,[2]; at 33.0 µM,37%
same,growth inhibition,[2]; at 100.0 µM,59%
same,growth inhibition,[3]; at 1.2 µM,3%
same,growth inhibition,[3]; at 3.7 µM,10%
same,growth inhibition,[3]; [13],1%
same,growth inhibition,[3]; at 11.0 µM,70% (active)
same,growth inhibition,[3]; at 33.0 µM,96% (active)
same,growth inhibition,[3]; [14],95% (active)
same,growth inhibition,[3]; at 50.0 µM,85% (active)
same,growth inhibition,[3]; at 100.0 µM,96% (active)
same,growth inhibition,[4]; at 1.2 µM,-6%
same,growth inhibition,[4]; at 3.7 µM,-16%
same,growth inhibition,[4]; [13],28%
same,growth inhibition,[4]; at 11.0 µM,53%
same,growth inhibition,[4]; at 33.0 µM,96% (active)
same,growth inhibition,[4]; [14],98% (active)
same,growth inhibition,[4]; at 50.0 µM,86% (active)
same,growth inhibition,[4]; at 100.0 µM,97% (active)
same,growth inhibition,[5]; at 1.2 µM,-20%
same,growth inhibition,[5]; at 3.7 µM,-9%
same,growth inhibition,[5]; at 11.0 µM,73% (active)
same,growth inhibition,[5]; at 33.0 µM,97% (active)
same,growth inhibition,[5]; at 100.0 µM,96% (active)
same,growth inhibition,[6]; [13],12%
same,growth inhibition,[6]; [14],95% (active)
same,growth inhibition,[6]; at 50.0 µM,89% (active)
same,growth inhibition,[7]; at 1.2 µM,-17%
same,growth inhibition,[7]; at 3.7 µM,-6%
same,growth inhibition,[7]; at 11.0 µM,69%
same,growth inhibition,[7]; at 33.0 µM,97% (active)
same,growth inhibition,[7]; at 100.0 µM,97% (active)
same,growth inhibition,[8]; at 1.2 µM,-13%
same,growth inhibition,[8]; at 3.7 µM,-3%
same,growth inhibition,[8]; [13],44%
same,growth inhibition,[8]; at 11.0 µM,54%
same,growth inhibition,[8]; at 33.0 µM,96% (active)
same,growth inhibition,[8]; [14],97% (active)
same,growth inhibition,[8]; at 50.0 µM,87.2% (active)
same,growth inhibition,[8]; at 100.0 µM,96% (active)
same,growth inhibition,[9]; at 1.2 µM,-15%
same,growth inhibition,[9]; at 3.7 µM,0%
same,growth inhibition,[9]; at 11.0 µM,57%
same,growth inhibition,[9]; at 33.0 µM,97% (active)
same,growth inhibition,[9]; at 100.0 µM,97% (active)
same,growth inhibition,[10]; at 1.2 µM,-4%
same,growth inhibition,[10]; at 3.7 µM,4%
same,growth inhibition,[10]; at 11.0 µM,75% (active)
same,growth inhibition,[10]; at 33.0 µM,96% (active)
same,growth inhibition,[10]; at 100.0 µM,97% (active)
same,growth inhibition,[11]; [13],44%
same,growth inhibition,[11]; [14],98% (active)
same,growth inhibition,[11]; at 50.0 µM,80.5% (active)
same,growth inhibition,[12]; at 1.2 µM,-13%
same,growth inhibition,[12]; at 3.7 µM,-9%
same,growth inhibition,[12]; at 11.0 µM,11%
same,growth inhibition,[12]; at 33.0 µM,97% (active)
same,growth inhibition,[12]; at 100.0 µM,98% (active)
